24 compounds from PubChem BioAssay can be followed below.

Several values for one entry are separate records, joined by “and”; a condition that tells them apart may be missing. Equal values may be shown once. Unmarked numbers belong to inactive results.

The target in the experiment is Homeobox protein Hox-A13 (Mus musculus) (UniProt Q62424). The experiment can be described thus: disruptors of Hoxa13 oligonucleotide interaction – biochemical, fluorescence polarization, labeled oligonucleotide, primary screen (AID 1185). The settings on record: Hoxa13:DNA binding, 15 min, higher = more signal, called active from +8 up or from −8 down. On the technique in general: Polarisation of emitted light reports the rotation of a fluorescent probe.
Chain of Homeobox protein Hox-A13 (Mus musculus) (Q62424 whole entry, looked up): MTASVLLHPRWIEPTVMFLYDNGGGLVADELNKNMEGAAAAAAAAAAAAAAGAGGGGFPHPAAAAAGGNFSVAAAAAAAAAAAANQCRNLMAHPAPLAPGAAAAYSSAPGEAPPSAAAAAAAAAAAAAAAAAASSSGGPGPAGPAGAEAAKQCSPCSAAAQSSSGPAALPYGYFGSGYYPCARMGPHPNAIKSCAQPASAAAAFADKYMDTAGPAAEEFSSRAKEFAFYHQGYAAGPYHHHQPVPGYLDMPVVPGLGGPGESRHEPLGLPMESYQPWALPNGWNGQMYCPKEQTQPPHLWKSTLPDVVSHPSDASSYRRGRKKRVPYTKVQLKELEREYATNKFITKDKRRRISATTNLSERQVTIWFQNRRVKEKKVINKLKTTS
For `C=C[C@@H](OC)[C@H](O)c1ccc(OCCO)cc1`, the z-score is -0.717 and -0.113. The figure for `COC(=O)C1=C(C)N(Cc2ccccc2)C2=C(C(C)=O)C[C@@](O)(C(=O)OC)C(=O)N2[C@@H]1c1ccccc1` is -1.52 and -2.36.

`CO[C@@H]1COC(=O)CC=C[C@H](C)COC(=O)[C@H](C)NC(=O)CC=C[C@H]1C`: the z-score was -0.16. As for `Cc1ccc(S(=O)(=O)N[C@@H]2COC(=O)CC=C[C@@H](C)[C@@H]3C=C[C@H](O)[C@@H](COC(=O)CC=C[C@H]2C)O3)cc1`, the figure is -1.86 and -1.1. Consider `Cc1ccc(S(=O)(=O)OC[C@@H]2CN3[C@@H](CC[C@@H](C)[C@@H]3c3ccc(Br)cc3)C(=O)O2)cc1`, for which the z-score was 0.16 and 0.956. The figure for `O=C1[C@H]2[C@H]3[C@H](O)[C@H](O)CC(=NOCc4ccccc4)[C@H]3CC[C@H]2C(=O)N1Cc1ccccc1` is -1.09; for `C=CCN(C(=O)C(c1cccs1)N(C(=O)/C=C\C(=O)O)C(C)(C)CO)C(C)(C)C` (centres undefined) it is 0.692 and 0.558. As to `CON(C)C(=O)c1nnc2c3ccccc3n(S(=O)(=O)c3ccc(C)cc3)c2n1`, the z-score is -5.36 and -5.11. The figure for `CCOC(=O)NN=C1C[C@@H](O)[C@@H](O)[C@@H]2[C@@H]3C(=O)N(Cc4ccc5c(c4)OCO5)C(=O)[C@@H]3CC[C@@H]12` is -0.24; for `C[C@@H]1CC[C@H]2C(=O)N3[C@@H](CC[C@@H](C)[C@@H]3c3ccc(-c4ccco4)cc3)C(=O)N2[C@H]1c1ccc(-c2ccco2)cc1` it is -1.46 and 0.517; for `C=CCN1C(=O)[C@]2(O[C@H](CCn3cc(CCO)nn3)[C@@H]([Si](C)(C)c3ccc(OC)cc3)[C@@H]2C)c2cc(N3C(=O)c4cccc5cccc3c45)ccc21` it is -5.18 and -5.57. As for `CCOC(=O)c1ccc(NC(=O)O[C@H]2[C@H](OC(=O)Nc3ccccc3)[C@H](OC(=O)Nc3ccccc3)[C@@H](OC)O[C@@H]2CO)cc1`, the figure is -1.14 and -4.8; as for `C=CCN(C(=O)C(c1cccs1)N(C(=O)/C=C\C(=O)O)C(C)(C)CO)c1ccc(OC)cc1` (centres undefined), -0.168 and -2.07. As for `C[C@@H]1CC[C@@H](C(=O)O)N[C@H]1c1ccc(-c2ccco2)cc1`, the figure is -1.59; as for `O=C(NN=C1C[C@@H](O)[C@@H](O)[C@@H]2[C@@H]3C(=O)N(Cc4ccc5c(c4)OCO5)C(=O)[C@@H]3CC[C@H]12)OCc1ccccc1`, 0.0311. Consider `C[C@@H]1CN2[C@@H](CC[C@@H](C)[C@@H]2c2ccc(Br)cc2)C(=O)O1`, for which the z-score is 0.101 and -0.0592.

Regarding `CC(C)=CCCC(C)=CCON=C1C[C@@H](O)[C@@H](O)[C@@H]2[C@@H]3C(=O)N([C@@H](C)c4ccccc4)C(=O)[C@@H]3CC[C@H]12`, the z-score was -0.414. `CCOC(=O)[C@H](CC(C)C)NC(=O)CCC1CC(OC(=O)NCc2cccc3ccccc23)CC2(CCCC(COC(=O)NCc3ccccc3)O2)O1` (some centres undefined): the z-score was -2.88. The figure for `CCCNC(=O)OC[C@H]1O[C@H](CCON=C(C)CCC(=O)OC[C@H]2O[C@H](C#Cc3ccccc3)C=C[C@@H]2Oc2ccc(C)cc2)C=C[C@@H]1Oc1ccc(OC)cc1` is -0.983; for `C=CCN(CCCCC)C(=O)C1N(c2c(Cl)cccc2CO)C(=O)C2C(C(=O)O)C3C=CC21O3` (centres undefined) it is -2.42 and -0.615; for `CC(C)N1CC=CC23O[C@@H]4C=CCCOC(=O)C4[C@H]2C(=O)N(C(C)CO)[C@@H]3C1=O` (some centres undefined) it is -3.49 and -4.21. The figure for `CCOC(=O)[C@@H]1CC=C2CC1C(=O)N1CCC[C@@H]1[C@H]2O[Si](C)(C)C(C)(C)C` (some centres undefined) is -1.82 and -4.44. The figure for `CC(C)CCN1CCc2nc(-c3ccccc3)c3c(c2C1)CO[C@@H](C)C3` is -3.47; for `CCOC(=O)c1ccc(NC(=O)O[C@H]2[C@H](OC(=O)Nc3ccccc3)[C@@H](OC(=O)Nc3ccccc3)[C@@H](OC)O[C@@H]2CO)cc1` it is -3.34 and -4.61.
